Laboratory results: the supplement of paper PMC12669032

Key:
Test in all cases: growth AUC relative to DMSO control (median of replicates) (fraction); higher = more growth (less inhibition), active = hit call of the paper
Conditions in all cases: 20 µM; 24 h;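 active = AUC reduced over 20% with Padj below 0.05 in at least 2 of 3 replicates; inactive = otherwise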
Akkermansia muciniphila = system: Akkermansia muciniphila
Procedure, shortened: (§1)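 Each value is the median of three biological replicates, grown on separate days, of a gut bacterial monoculture incubated anaerobically at 37 °C in mGAM with 20 µM compound (1% DMSO). Cultures started at OD600 0.05 and were read at OD600 hourly for 24 h, with the minimum OD set to 0. Area under the growth curve was normalised to the plate median of solvent-only wells, or to row and column medians on the industrial chemical plate.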

Bacteroides caccae = system: Bacteroides caccae
Procedure, shortened: as §1

Bacteroides clarus = system: Bacteroides clarus
Procedure, shortened: as §1

Bacteroides dorei = system: Bacteroides dorei
Procedure, shortened: as §1

Bacteroides stercoris = system: Bacteroides stercoris
Procedure, shortened: as §1

[1] = system: Bacteroides thetaiotaomicron
Procedure, shortened: as §1

Bacteroides uniformis = system: Bacteroides uniformis
Procedure, shortened: as §1

[2] = system: Bifidobacterium longum subsp. longum
Procedure, shortened: as §1

Clostridium difficile = system: Clostridium difficile
Procedure, shortened: as §1

Collinsella aerofaciens = system: Collinsella aerofaciens
Procedure, shortened: as §1

Coprococcus comes = system: Coprococcus comes
Procedure, shortened: as §1

Escherichia coli ED1a = system: Escherichia coli ED1a
Procedure, shortened: as §1

Escherichia coli IAI1 = system: Escherichia coli IAI1
Procedure, shortened: as §1

Eubacterium rectale = system: Eubacterium rectale
Procedure, shortened: as §1

[3] = system: Fusobacterium nucleatum subsp. animalis
Procedure, shortened: as §1

Lactobacillus gasseri = system: Lactobacillus gasseri
Procedure, shortened: as §1

Lactobacillus paracasei = system: Lactobacillus paracasei
Procedure, shortened: as §1

Odoribacter splanchnicus = system: Odoribacter splanchnicus
Procedure, shortened: as §1

[4] = system: Parabacteroides distasonis
Procedure, shortened: as §1

Parabacteroides merdae = system: Parabacteroides merdae
Procedure, shortened: as §1

Measured: growth AUC

COc1nc(OC)nc(C(=O)c2cccc(F)c2N(C)S(=O)(=O)C(F)F)n1
inactive: Akkermansia muciniphila 0.993 | Bacteroides caccae 1 | Bacteroides clarus 1 | Bacteroides dorei 1 | Bacteroides stercoris 1.07 | [1] 1.01 | Bacteroides uniformis 1.03 | [2] 1.03 | Clostridium difficile 1.04 | Collinsella aerofaciens 1.04 | Coprococcus comes 1.03 | Escherichia coli ED1a 0.999 | Escherichia coli IAI1 0.986 | Eubacterium rectale 1.18 | [3] 1.05 | Lactobacillus gasseri 1.02 | Lactobacillus paracasei 0.977 | Odoribacter splanchnicus 0.892 | [4] 1.03 | Parabacteroides merdae 0.927

CC(C)(c1cc(Br)c(O)c(Br)c1)c1cc(Br)c(O)c(Br)c1
inactive: Akkermansia muciniphila 0.904 | Escherichia coli ED1a 1.04 | Escherichia coli IAI1 0.997
active: Bacteroides caccae 0.0238 | Bacteroides clarus 0.0496 | Bacteroides dorei 0.675 | Bacteroides stercoris 0.0125 | [1] 0.662 | Bacteroides uniformis 0.297 | [2] 0.252 | Clostridium difficile 0.0683 | Collinsella aerofaciens 0.0491 | Coprococcus comes 0.41 | Eubacterium rectale 0.0259 | [3] 0.465 | Lactobacillus gasseri 0.136 | Lactobacillus paracasei 0.0653 | Odoribacter splanchnicus 0.0465 | [4] 0.0802 | Parabacteroides merdae 0.151

Cc1[nH]n(C)c(=O)c1C(=O)c1ccc(C(F)(F)F)cc1S(C)(=O)=O
inactive: Akkermansia muciniphila 0.91 | Bacteroides caccae 1.06 | Bacteroides clarus 0.997 | Bacteroides dorei 1.02 | Bacteroides stercoris 1.01 | [1] 0.978 | Bacteroides uniformis 1.01 | [2] 0.977 | Clostridium difficile 0.989 | Collinsella aerofaciens 1 | Coprococcus comes 0.991 | Escherichia coli ED1a 1.01 | Escherichia coli IAI1 1.08 | Eubacterium rectale 0.972 | [3] 1.01 | Lactobacillus gasseri 1.02 | Lactobacillus paracasei 1.03 | Odoribacter splanchnicus 1.02 | [4] 1.04 | Parabacteroides merdae 0.974

CCc1ccc(C(c2ccc(CC)cc2)C(Cl)Cl)cc1
inactive: Akkermansia muciniphila 0.859 | Bacteroides caccae 0.912 | Bacteroides clarus 0.952 | Bacteroides dorei 1.02 | Bacteroides stercoris 0.931 | [1] 0.977 | Bacteroides uniformis 1.02 | [2] 0.972 | Clostridium difficile 1.03 | Collinsella aerofaciens 0.901 | Coprococcus comes 1.04 | Escherichia coli ED1a 1.02 | Escherichia coli IAI1 1.01 | Eubacterium rectale 0.935 | [3] 0.939 | Lactobacillus gasseri 0.938 | Lactobacillus paracasei 0.996 | Odoribacter splanchnicus 1 | [4] 0.976 | Parabacteroides merdae 0.882

Cc1ccc(C)c(O)c1
inactive: Akkermansia muciniphila 0.958 | Bacteroides caccae 1.02 | Bacteroides clarus 0.98 | Bacteroides dorei 1 | Bacteroides stercoris 0.996 | [1] 1 | Bacteroides uniformis 1.01 | [2] 1.05 | Clostridium difficile 1.01 | Collinsella aerofaciens 1.01 | Coprococcus comes 0.988 | Escherichia coli ED1a 0.996 | Escherichia coli IAI1 1.01 | Eubacterium rectale 0.958 | [3] 0.988 | Lactobacillus gasseri 1.02 | Lactobacillus paracasei 0.953 | Odoribacter splanchnicus 1 | [4] 0.991 | Parabacteroides merdae 1.03

CC(C)(C)[C@@H](O)[C@@H](Cc1ccc(Cl)cc1)n1cncn1 (mixture of isomers)
inactive: Akkermansia muciniphila 1.1 | Bacteroides caccae 0.942 | Bacteroides clarus 0.98 | Bacteroides dorei 0.909 | Bacteroides stercoris 0.933 | [1] 0.993 | Bacteroides uniformis 0.966 | [2] 1.09 | Clostridium difficile 0.938 | Collinsella aerofaciens 0.967 | Coprococcus comes 0.994 | Escherichia coli ED1a 1 | Escherichia coli IAI1 0.986 | Eubacterium rectale 1.02 | [3] 0.975 | Lactobacillus gasseri 0.913 | Lactobacillus paracasei 0.954 | Odoribacter splanchnicus 1.13 | [4] 0.983 | Parabacteroides merdae 0.911

CCOC(=O)CSc1nc(C(C)(C)C)nn1C(=O)N(C)C
inactive: Akkermansia muciniphila 1.03 | Bacteroides caccae 0.951 | Bacteroides clarus 0.96 | Bacteroides dorei 0.94 | Bacteroides stercoris 0.815 | [1] 0.978 | Bacteroides uniformis 0.989 | [2] 0.96 | Clostridium difficile 1.01 | Collinsella aerofaciens 0.931 | Coprococcus comes 0.985 | Escherichia coli ED1a 0.961 | Escherichia coli IAI1 0.947 | Eubacterium rectale 1.05 | [3] 0.918 | Lactobacillus gasseri 0.91 | Lactobacillus paracasei 0.956 | Odoribacter splanchnicus 0.948 | [4] 0.896 | Parabacteroides merdae 0.947

CC(C)(C)C(O)/C(=C\c1ccc(Cl)cc1)n1cncn1 (stereo not given)
inactive: Akkermansia muciniphila 1.05 | Bacteroides caccae 0.903 | Bacteroides clarus 0.987 | Bacteroides dorei 0.919 | Bacteroides stercoris 1.19 | [1] 0.958 | Bacteroides uniformis 0.973 | [2] 1.04 | Clostridium difficile 0.991 | Collinsella aerofaciens 0.969 | Coprococcus comes 1.03 | Escherichia coli ED1a 0.988 | Escherichia coli IAI1 1.03 | Eubacterium rectale 0.978 | [3] 0.987 | Lactobacillus gasseri 0.943 | Lactobacillus paracasei 1.05 | Odoribacter splanchnicus 0.976 | [4] 0.959 | Parabacteroides merdae 0.948

CSC(=O)c1cccc2nnsc12
inactive: Akkermansia muciniphila 0.851 | Bacteroides caccae 1.04 | Bacteroides clarus 0.997 | Bacteroides dorei 0.978 | Bacteroides stercoris 1.07 | [1] 0.961 | Bacteroides uniformis 1 | [2] 1.04 | Clostridium difficile 1 | Collinsella aerofaciens 1.01 | Coprococcus comes 1.01 | Escherichia coli ED1a 0.994 | Escherichia coli IAI1 0.981 | Eubacterium rectale 1.03 | [3] 1.12 | Lactobacillus gasseri 0.934 | Lactobacillus paracasei 0.953 | Odoribacter splanchnicus 1.01 | [4] 0.921 | Parabacteroides merdae 1.01

O=C(Nc1ccc(O)cc1-c1ccc(Cl)cc1)c1cccnc1Cl
inactive: Akkermansia muciniphila 0.889 | Bacteroides caccae 1.02 | Bacteroides clarus 0.976 | Bacteroides dorei 1.03 | Bacteroides stercoris 0.964 | [1] 1.01 | Bacteroides uniformis 1 | [2] 1.01 | Clostridium difficile 1.03 | Collinsella aerofaciens 1.02 | Coprococcus comes 0.924 | Escherichia coli ED1a 0.986 | Escherichia coli IAI1 0.976 | Eubacterium rectale 0.962 | [3] 0.916 | Lactobacillus gasseri 1.02 | Lactobacillus paracasei 1 | Odoribacter splanchnicus 0.872 | [4] 1.01 | Parabacteroides merdae 0.994

CC(C)(CO)C(O)(CCc1ccc(Cl)cc1)Cn1cncn1 (stereo not given)
inactive: Akkermansia muciniphila 1.01 | Bacteroides caccae 0.955 | Bacteroides clarus 0.998 | Bacteroides dorei 0.967 | Bacteroides stercoris 1.01 | [1] 0.969 | Bacteroides uniformis 0.994 | [2] 0.967 | Clostridium difficile 0.991 | Collinsella aerofaciens 0.991 | Coprococcus comes 0.989 | Escherichia coli ED1a 1.03 | Escherichia coli IAI1 0.999 | Eubacterium rectale 1.1 | [3] 1 | Lactobacillus gasseri 0.88 | Lactobacillus paracasei 1.04 | Odoribacter splanchnicus 0.979 | [4] 0.88 | Parabacteroides merdae 0.985

CCC([O-])=C1C(=O)CC(C(=O)[O-])CC1=O.[Ca+2] (stereo not given)
inactive: Akkermansia muciniphila 0.965 | Bacteroides caccae 1 | Bacteroides clarus 0.998 | Bacteroides dorei 0.996 | Bacteroides stercoris 1.1 | [1] 0.958 | Bacteroides uniformis 1.01 | [2] 1.03 | Clostridium difficile 1 | Collinsella aerofaciens 0.995 | Coprococcus comes 0.957 | Escherichia coli ED1a 1 | Escherichia coli IAI1 0.972 | Eubacterium rectale 1.13 | [3] 1.11 | Lactobacillus gasseri 1.06 | Lactobacillus paracasei 0.91 | Odoribacter splanchnicus 0.976 | [4] 0.993 | Parabacteroides merdae 0.996

Nc1cc(Cl)nc(C(=O)O)c1Cl
inactive: Akkermansia muciniphila 1.11 | Bacteroides caccae 1.01 | Bacteroides clarus 1.04 | Bacteroides dorei 0.971 | Bacteroides stercoris 1.15 | [1] 1.03 | Bacteroides uniformis 1.02 | [2] 1.06 | Clostridium difficile 0.952 | Collinsella aerofaciens 0.997 | Coprococcus comes 1.03 | Escherichia coli ED1a 1.04 | Escherichia coli IAI1 1.02 | Eubacterium rectale 1.01 | [3] 1.03 | Lactobacillus gasseri 0.961 | Lactobacillus paracasei 1.24 | Odoribacter splanchnicus 1.05 | [4] 1.03 | Parabacteroides merdae 1.02

Cc1nn(C)c(Oc2ccccc2)c1/C=N/OCc1ccc(C(=O)OC(C)(C)C)cc1
inactive: Akkermansia muciniphila 1.04 | Bacteroides caccae 1.01 | Bacteroides clarus 1.03 | Bacteroides dorei 0.974 | Bacteroides stercoris 0.961 | [1] 0.982 | Bacteroides uniformis 0.969 | [2] 0.944 | Clostridium difficile 1.02 | Collinsella aerofaciens 0.963 | Coprococcus comes 0.996 | Escherichia coli ED1a 0.984 | Escherichia coli IAI1 0.991 | Eubacterium rectale 0.907 | [3] 0.973 | Lactobacillus gasseri 0.901 | Lactobacillus paracasei 1.01 | Odoribacter splanchnicus 1.01 | [4] 1.03 | Parabacteroides merdae 0.925

CCOC(=O)C(C)Oc1ccc(Oc2cnc3cc(Cl)ccc3n2)cc1 (stereo not given)
inactive: Akkermansia muciniphila 1.01 | Bacteroides caccae 0.978 | Bacteroides clarus 0.953 | Bacteroides dorei 0.942 | Bacteroides stercoris 1.01 | [1] 0.992 | Bacteroides uniformis 0.932 | [2] 1.06 | Clostridium difficile 1.03 | Collinsella aerofaciens 1.02 | Coprococcus comes 1.01 | Escherichia coli ED1a 0.997 | Escherichia coli IAI1 1.04 | Eubacterium rectale 1.09 | [3] 1.03 | Lactobacillus gasseri 1.04 | Lactobacillus paracasei 0.95 | Odoribacter splanchnicus 1.02 | [4] 0.971 | Parabacteroides merdae 0.956

CCOCN(C(=O)C(=O)O)c1c(C)cccc1CC
inactive: Akkermansia muciniphila 0.978 | Bacteroides caccae 1.01 | Bacteroides clarus 0.989 | Bacteroides dorei 1.02 | Bacteroides stercoris 1.02 | [1] 1.01 | Bacteroides uniformis 1.01 | [2] 1.01 | Clostridium difficile 0.986 | Collinsella aerofaciens 1.02 | Coprococcus comes 1.01 | Escherichia coli ED1a 1 | Escherichia coli IAI1 0.996 | Eubacterium rectale 0.989 | [3] 1.03 | Lactobacillus gasseri 0.989 | Lactobacillus paracasei 1.05 | Odoribacter splanchnicus 0.991 | [4] 1.02 | Parabacteroides merdae 1.01
